Data as given in PubChem BioAssay AID1645855 (Buhrlage Lab, Dana-Farber Cancer Institute and Novartis …, 2021).
The campaign covered roughly 47,000 compounds. About 3,100 (6.6%) were called active. The entries come from a sample that favours actives as a whole. Values without a mark were called inactive. Rule as the data show it: active = inhibition above about 30%; inactive = the rest.

molecular target: Ubiquitin carboxyl-terminal hydrolase 17-like protein 5 (Homo sapiens) (UniProt A8MUK1); assay: blocks human USP17 ubiquitin-rhodamine cleavage (AID 1645855); conditions: purified USP17, Ub-rhodamine cleavage fluorescence, 3 h; at 50 µM; stronger effect = higher value
Sequence (A8MUK1 whole entry, looked up): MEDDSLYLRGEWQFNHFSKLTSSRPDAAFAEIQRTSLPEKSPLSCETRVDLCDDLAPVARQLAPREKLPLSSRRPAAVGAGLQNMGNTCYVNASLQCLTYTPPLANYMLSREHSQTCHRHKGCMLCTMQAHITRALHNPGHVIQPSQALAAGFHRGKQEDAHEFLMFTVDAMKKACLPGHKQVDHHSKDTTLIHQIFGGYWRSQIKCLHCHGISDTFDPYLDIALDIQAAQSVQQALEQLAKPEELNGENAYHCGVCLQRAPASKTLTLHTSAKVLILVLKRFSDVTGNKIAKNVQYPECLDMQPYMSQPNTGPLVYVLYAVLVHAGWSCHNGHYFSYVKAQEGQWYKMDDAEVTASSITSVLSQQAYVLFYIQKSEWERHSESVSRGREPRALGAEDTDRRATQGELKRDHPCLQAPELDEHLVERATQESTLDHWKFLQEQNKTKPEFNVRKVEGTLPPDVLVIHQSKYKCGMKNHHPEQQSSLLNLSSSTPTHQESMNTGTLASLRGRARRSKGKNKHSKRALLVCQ

SMILES | inhibition
C=C(NC(=O)C(=C)NC(=O)c1csc(C2=N[C@@H]3c4csc(n4)[C@H]4NC(=O)c5csc(n5)[C@H]([C@](C)(O)[C@@H](C)O)NC(=O)C5CSC(=N5)/C(=C/C)NC(=O)C([C@@H](C)O)NC(=O)c5csc(n5)[C@]3(CC2)NC(=O)[C@H](C)NC(=O)C(=C)NC(=O)[C@H](C)NC(=O)C([C@@H](C)CC)NC2C=Cc3c(C(C)O)cc(nc3[C@H]2O)C(=O)OC4C)n1)C(N)=O (stereo partly drawn) | 53.2% (active)
COC(=O)c1cccc(Nc2c(-c3ccccc3)nc3cnc(Br)cn23)c1 | -68.2%
Cc1cc(=O)n(CC(=O)NCc2ccccc2Cl)c(N2CCCC2)n1 | -2.72%
CC(=O)Nc1ccc(-n2cnc(C(=O)N3CCN(c4ccc(C)cc4)CC3)c2)nc1 | 13.8%
Cc1nc(-c2ccc(C)c(S(=O)(=O)NCC(=O)Nc3cccc(Cl)c3)c2)no1 | -1.55%
CN1C[C@@H](NC(=O)c2ccc(F)cc2)C[C@H]1c1nc(-c2cccnc2)no1 | -2.42%
CCOc1ccc(C(=O)C[n+]2cc(-c3ccccc3)n3c2CCC3)cc1 | 3.07%
NC(=O)c1ccc(NC(=O)Cc2cc(-c3ccc(Cl)cc3)on2)cc1 | 58.4% (active)
O=C(N[C@@H](C(=O)O)c1ccccc1)[C@@H](Cc1ccccc1)n1c(=O)[nH]c2ccccc2c1=O | 9.14%
CSc1nc2c(c(Nc3ccc(C(C)=O)cc3)n1)CCC2 | 61% (active)
O=C(C1CCCN(S(=O)(=O)N2CCOCC2)C1)N1CCN(Cc2ccccc2)CC1 (stereo not drawn) | -0.311%
O=C(CN1CCC(Nc2nc3c(c(=O)[nH]2)CCCC3)CC1)Nc1ccccc1[N+](=O)[O-] | 14%
Cc1ccc(S(=O)(=O)Nc2nc3ccccc3n3nnnc23)cc1 | -34.7%
Cc1ccc(CNc2nnc(-c3nnc(C)o3)c3ccccc23)cc1 | 3.95%
CCCCOc1ccc(-c2nnc(-c3ccccc3Br)s2)cc1 | 4.93%
CC(CCc1ccccc1)NC(=O)/C=C/c1cccc([N+](=O)[O-])c1 (stereo not drawn) | 6.91%
O=C(NCCc1ccc(F)cc1)c1ccc(S(=O)(=O)Nc2ccccc2F)cc1 | 13.4%
CCC(C)Cc1ccc2c(c1O)C(=O)OC(CC(\C=C/C=C\C=C\c1coc(CC(O)C(C)C(O)CC)n1)OC)C2 (stereo not drawn) | 14.5%
CCc1nc(SCC(=O)Nc2cccc3ccccc23)c2oc3ccccc3c2n1 | 30.1% (active)
CCn1c(CC(=O)Nc2ccccc2)nnc1SCC(=O)N1CCOCC1 | 1.1%
Cc1ccc(CSc2nnc(/C=C/c3ccccc3)o2)cc1 | 39.9% (active)
O=C(N[C@@H]1C[C@@H](Oc2cccnc2)[C@H](O)[C@H]1N1CCCCC1)c1cnco1 | -6.77%
COc1cc2c(c(OC)c1OC)-c1ccc(NCCc3ccc(S(N)(=O)=O)cc3)c(=O)cc1[C@@H](NC(C)=O)CC2 | -68.9%
O=C(Nc1ccccc1F)C1CCCN(c2nnc3ccccn23)C1 (stereo not drawn) | 4.67%
CC(CCc1ccccc1)NC(=O)c1cc2cc(Oc3ccccc3)ccc2[nH]1 (stereo not drawn) | 32.3% (active)
Cc1ccc(C(=O)N(Cc2cc(=O)[nH]c3ccccc23)C(C)C)cc1F | 0.00655%
CNc1nc2c(c(=O)n1-c1ccccc1OC)CCN(C(=O)N1CCOCC1)C2 | -2.32%
Cc1cc(N)nc2c1c(C)nn2-c1ncc(C(F)(F)F)cc1Cl | -15.8%
